# From the supplement of paper PMC4022240
# ± gives the standard deviation.
# T1: HaloTag-ATRX ADD domain (163-292)
# T1 chain: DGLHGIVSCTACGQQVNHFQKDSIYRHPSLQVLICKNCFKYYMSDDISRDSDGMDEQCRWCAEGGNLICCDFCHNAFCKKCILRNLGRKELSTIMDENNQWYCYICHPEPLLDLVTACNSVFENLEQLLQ
# Legend:
# Test in all cases: peptide microarray binding signal (635 nm), min-max normalized on array (fraction of array maximum); higher = stronger binding
# [1] = target: T1, HaloTag-ATRX ADD domain (163-292)
# Summary of the method: (§1)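 Triplicate spots of histone 13-mer peptide–cellulose conjugates with a Cy3 tracer were printed on nitrocellulose and probed for 1 h at 4°C with biotin-labelled HaloTag reader fusions (10 nM to 1 μM) plus streptavidin-Alexa Fluor 647 or rabbit histone antibodies (1:10,000 to 1:2,000) plus anti-rabbit Alexa 647. An Axon GenePix 4000B read the 635 nm channel. Binding signal is the spot-triplicate mean intensity after min-max scaling within each library.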
# [2] = target: HaloTag-ING2 PHD (mouse Ing2 200-280)
# Summary of the method: as §1
# [3] = target: anti-H3K4me3 antibody ab8580
# Summary of the method: as §1
# [4] = target: anti-H3K9me3 antibody ab8898
# Summary of the method: as §1
# [5] = peptide region: H3 73-85, binder concentration: 1:2,000 dilution
# [6] = peptide region: H3 73-85, binder concentration: 1:10,000 dilution
# [7] = peptide region: H3 112-124, binder concentration: 1:2,000 dilution
# [8] = peptide region: H3 112-124, binder concentration: 1:10,000 dilution
# [9] = peptide region: H3 73-85, peptide modifications: H3T80ph, binder concentration: 1:2,000 dilution
# [10] = peptide region: H3 73-85, peptide modifications: H3T80ph, binder concentration: 1:10,000 dilution
# [11] = peptide region: H3 50-62, peptide modifications: H3T58ph, binder concentration: 1:2,000 dilution
# [12] = peptide region: H3 50-62, peptide modifications: H3T58ph, binder concentration: 1:10,000 dilution
# [13] = peptide region: H3 73-85, peptide modifications: H3K79me2, binder concentration: 1:2,000 dilution
# [14] = peptide region: H3 73-85, peptide modifications: H3K79me2, binder concentration: 1:10,000 dilution
# [15] = peptide region: H3 112-124, peptide modifications: H3K115ac H3K122me2, binder concentration: 1:2,000 dilution
# [16] = peptide region: H3 112-124, peptide modifications: H3K115ac H3K122me2, binder concentration: 1:10,000 dilution
# [17] = peptide region: H3 112-124, peptide modifications: H3K115ac H3K122me3, binder concentration: 1:2,000 dilution
# [18] = peptide region: H3 112-124, peptide modifications: H3K115ac H3K122me3, binder concentration: 1:10,000 dilution
# [19] = peptide region: H3 73-85, peptide modifications: H3K79ac H3T80ph, binder concentration: 1:2,000 dilution
# [20] = peptide region: H3 73-85, peptide modifications: H3K79ac H3T80ph, binder concentration: 1:10,000 dilution
# [21] = peptide region: H3 73-85, peptide modifications: H3K79me3, binder concentration: 1:2,000 dilution
# [22] = peptide region: H3 73-85, peptide modifications: H3K79me3, binder concentration: 1:10,000 dilution
# [23] = peptide region: H3 112-124, peptide modifications: H3K115ac H3K122me1, binder concentration: 1:2,000 dilution
# [24] = peptide region: H3 112-124, peptide modifications: H3K115ac H3K122me1, binder concentration: 1:10,000 dilution
binder,measurement,setting,value
EIAQDFKTDLRFQ [H3 73-85 E I A Q D F K T D L R F Q],peptide microarray binding signal,"[1]; peptide region: H3 73-85, binder concentration: 50 nM",0.0048 ± 0.00013
same,peptide microarray binding signal,"[1]; peptide region: H3 73-85, binder concentration: 500 nM",0.0155 ± 0.00056
same,peptide microarray binding signal,"[2]; peptide region: H3 73-85, binder concentration: 10 nM",0.008 ± 0.00096
same,peptide microarray binding signal,"[2]; peptide region: H3 73-85, binder concentration: 100 nM",0.00248 ± 6.3e-05
same,peptide microarray binding signal,[3]; [5],0.000264 ± 5.6e-06
same,peptide microarray binding signal,[3]; [6],0.00228 ± 0.0003
same,peptide microarray binding signal,[4]; [5],0.00308 ± 0.00021
same,peptide microarray binding signal,[4]; [6],0.00236 ± 6.4e-05
IHAKRVTIMPKDI [H3 112-124 I H A K R V T I M P K D I],peptide microarray binding signal,"[1]; peptide region: H3 112-124, binder concentration: 50 nM",0.00972 ± 0.00063
same,peptide microarray binding signal,"[1]; peptide region: H3 112-124, binder concentration: 500 nM",0.0345 ± 0.00086
same,peptide microarray binding signal,"[2]; peptide region: H3 112-124, binder concentration: 10 nM",0.0135 ± 0.0014
same,peptide microarray binding signal,"[2]; peptide region: H3 112-124, binder concentration: 100 nM",0.0205 ± 0.0093
same,peptide microarray binding signal,[3]; [7],0.00261 ± 0.00029
same,peptide microarray binding signal,[3]; [8],0.001883 ± 1.8e-05
same,peptide microarray binding signal,[4]; [7],0.00415 ± 0.00045
same,peptide microarray binding signal,[4]; [8],0.00167 ± 2.8e-05
EIAQDFKTDLRFQ [H3 73-85 E I A Q D F K Tph D L R F Q],peptide microarray binding signal,"[1]; peptide region: H3 73-85, peptide modifications: H3T80ph, binder concentration: 50 nM",0.00129 ± 3.8e-05
same,peptide microarray binding signal,"[1]; peptide region: H3 73-85, peptide modifications: H3T80ph, binder concentration: 500 nM",0.00386 ± 0.00022
same,peptide microarray binding signal,"[2]; peptide region: H3 73-85, peptide modifications: H3T80ph, binder concentration: 10 nM",0.00406 ± 0.00014
same,peptide microarray binding signal,"[2]; peptide region: H3 73-85, peptide modifications: H3T80ph, binder concentration: 100 nM",0.000921
same,peptide microarray binding signal,[3]; [9],0.000547 ± 3.5e-05
same,peptide microarray binding signal,[3]; [10],0.000685 ± 7.2e-06
same,peptide microarray binding signal,[4]; [9],0.00186 ± 2e-05
same,peptide microarray binding signal,[4]; [10],0.00127 ± 4.6e-05
EIRRYQKSTELLI [H3 50-62 E I R R Y Q K S Tph E L L I],peptide microarray binding signal,"[1]; peptide region: H3 50-62, peptide modifications: H3T58ph, binder concentration: 50 nM",0.000784 ± 1.1e-05
same,peptide microarray binding signal,"[1]; peptide region: H3 50-62, peptide modifications: H3T58ph, binder concentration: 500 nM",0.00119 ± 3e-05
same,peptide microarray binding signal,"[2]; peptide region: H3 50-62, peptide modifications: H3T58ph, binder concentration: 10 nM",0.00209 ± 3.2e-05
same,peptide microarray binding signal,"[2]; peptide region: H3 50-62, peptide modifications: H3T58ph, binder concentration: 100 nM",0.000425 ± 4.9e-06
same,peptide microarray binding signal,[3]; [11],0.000151 ± 3.3e-06
same,peptide microarray binding signal,[3]; [12],0.000114 ± 1.3e-06
same,peptide microarray binding signal,[4]; [11],0.0006041 ± 5.5e-06
same,peptide microarray binding signal,[4]; [12],0.000519 ± 5.6e-06
EIAQDFKTDLRFQ [H3 73-85 E I A Q D F Kme2 T D L R F Q],peptide microarray binding signal,"[1]; peptide region: H3 73-85, peptide modifications: H3K79me2, binder concentration: 50 nM",0.002539 ± 2.2e-05
same,peptide microarray binding signal,"[1]; peptide region: H3 73-85, peptide modifications: H3K79me2, binder concentration: 500 nM",0.00633 ± 0.00033
same,peptide microarray binding signal,"[2]; peptide region: H3 73-85, peptide modifications: H3K79me2, binder concentration: 10 nM",0.00281 ± 3.1e-05
same,peptide microarray binding signal,"[2]; peptide region: H3 73-85, peptide modifications: H3K79me2, binder concentration: 100 nM",0.00376 ± 0.00014
same,peptide microarray binding signal,[3]; [13],0.00106 ± 6.2e-05
same,peptide microarray binding signal,[3]; [14],0.00097 ± 2e-05
same,peptide microarray binding signal,[4]; [13],0.0117 ± 0.004
same,peptide microarray binding signal,[4]; [14],0.00709 ± 0.00024
IHAKRVTIMPKDI [H3 112-124 I H A Kac R V T I M P Kme2 D I],peptide microarray binding signal,"[1]; peptide region: H3 112-124, peptide modifications: H3K115ac H3K122me2, binder concentration: 50 nM",0.00668 ± 0.00012
same,peptide microarray binding signal,"[1]; peptide region: H3 112-124, peptide modifications: H3K115ac H3K122me2, binder concentration: 500 nM",0.0132 ± 0.00064
same,peptide microarray binding signal,"[2]; peptide region: H3 112-124, peptide modifications: H3K115ac H3K122me2, binder concentration: 10 nM",0.0198 ± 0.004
same,peptide microarray binding signal,"[2]; peptide region: H3 112-124, peptide modifications: H3K115ac H3K122me2, binder concentration: 100 nM",0.0271 ± 0.0018
same,peptide microarray binding signal,[3]; [15],0.00159 ± 0.00013
same,peptide microarray binding signal,[3]; [16],0.00211 ± 5.8e-05
same,peptide microarray binding signal,[4]; [15],0.00169 ± 0.00021
same,peptide microarray binding signal,[4]; [16],0.00133 ± 4e-05
IHAKRVTIMPKDI [H3 112-124 I H A Kac R V T I M P Kme3 D I],peptide microarray binding signal,"[1]; peptide region: H3 112-124, peptide modifications: H3K115ac H3K122me3, binder concentration: 50 nM",0.0118 ± 0.00049
same,peptide microarray binding signal,"[1]; peptide region: H3 112-124, peptide modifications: H3K115ac H3K122me3, binder concentration: 500 nM",0.027 ± 0.0019
same,peptide microarray binding signal,"[2]; peptide region: H3 112-124, peptide modifications: H3K115ac H3K122me3, binder concentration: 10 nM",0.04 ± 0.0046
same,peptide microarray binding signal,"[2]; peptide region: H3 112-124, peptide modifications: H3K115ac H3K122me3, binder concentration: 100 nM",0.0592 ± 0.018
same,peptide microarray binding signal,[3]; [17],0.00634 ± 0.00027
same,peptide microarray binding signal,[3]; [18],0.00679 ± 0.00065
same,peptide microarray binding signal,[4]; [17],0.0228 ± 0.0018
same,peptide microarray binding signal,[4]; [18],0.0104 ± 0.00089
EIAQDFKTDLRFQ [H3 73-85 E I A Q D F Kac Tph D L R F Q],peptide microarray binding signal,"[1]; peptide region: H3 73-85, peptide modifications: H3K79ac H3T80ph, binder concentration: 50 nM",0.000721 ± 1.1e-05
same,peptide microarray binding signal,"[1]; peptide region: H3 73-85, peptide modifications: H3K79ac H3T80ph, binder concentration: 500 nM",0.00171 ± 4.6e-05
same,peptide microarray binding signal,"[2]; peptide region: H3 73-85, peptide modifications: H3K79ac H3T80ph, binder concentration: 10 nM",0.00221 ± 4.4e-05
same,peptide microarray binding signal,"[2]; peptide region: H3 73-85, peptide modifications: H3K79ac H3T80ph, binder concentration: 100 nM",0.000638 ± 7.1e-06
same,peptide microarray binding signal,[3]; [19],0.000491 ± 2.4e-05
same,peptide microarray binding signal,[3]; [20],0.000628 ± 1.8e-05
same,peptide microarray binding signal,[4]; [19],0.000951 ± 3.6e-05
same,peptide microarray binding signal,[4]; [20],0.000865 ± 1.8e-05
EIAQDFKTDLRFQ [H3 73-85 E I A Q D F Kme3 T D L R F Q],peptide microarray binding signal,"[1]; peptide region: H3 73-85, peptide modifications: H3K79me3, binder concentration: 50 nM",0.0032 ± 3.5e-05
same,peptide microarray binding signal,"[1]; peptide region: H3 73-85, peptide modifications: H3K79me3, binder concentration: 500 nM",0.0059 ± 0.0008
same,peptide microarray binding signal,"[2]; peptide region: H3 73-85, peptide modifications: H3K79me3, binder concentration: 10 nM",0.00483 ± 8.8e-05
same,peptide microarray binding signal,"[2]; peptide region: H3 73-85, peptide modifications: H3K79me3, binder concentration: 100 nM",0.00723 ± 0.00027
same,peptide microarray binding signal,[3]; [21],0.00851 ± 0.00073
same,peptide microarray binding signal,[3]; [22],0.0112 ± 0.0053
same,peptide microarray binding signal,[4]; [21],0.227 ± 0.017
same,peptide microarray binding signal,[4]; [22],0.201 ± 0.042
IHAKRVTIMPKDI [H3 112-124 I H A Kac R V T I M P Kme D I],peptide microarray binding signal,"[1]; peptide region: H3 112-124, peptide modifications: H3K115ac H3K122me1, binder concentration: 50 nM",0.00809 ± 8.8e-05
same,peptide microarray binding signal,"[1]; peptide region: H3 112-124, peptide modifications: H3K115ac H3K122me1, binder concentration: 500 nM",0.0164 ± 0.00068
same,peptide microarray binding signal,"[2]; peptide region: H3 112-124, peptide modifications: H3K115ac H3K122me1, binder concentration: 10 nM",0.0183 ± 0.00056
same,peptide microarray binding signal,"[2]; peptide region: H3 112-124, peptide modifications: H3K115ac H3K122me1, binder concentration: 100 nM",0.0281 ± 0.0012
same,peptide microarray binding signal,[3]; [23],0.00164 ± 0.00014
same,peptide microarray binding signal,[3]; [24],0.002054 ± 1.9e-05
same,peptide microarray binding signal,[4]; [23],0.00136 ± 6.1e-05
same,peptide microarray binding signal,[4]; [24],0.00138 ± 1.4e-05
